ALDH1A1 block: ALDH1A1 (human) enzyme inhibition; Potency, µM (top dose mostly 75.3 µM), actives largely listed as inhibitors; 220,000 tested, 7.3% active; Purified ALDH1A1, NADH fluorescence, propionaldehyde substrate; P00352; active = well fitted inhibition curve with a large enough effect, not every such curve was filed as active; inconclusive = small, poorly fitted or top-dose-only effect, or another doubt; inactive = no such curve, though single readings can be large or run the other way
Sfp PPTase inh: blocks B. subtilis Sfp PPTase activity; 310,000 tested, 3.5% active; Potency, µM, most hits filed as inhibitors; Biochemical Sfp PPTase activity, qHTS; AID 1490;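 note: the enzyme is Sfp with the accession as filed and its product quenches rhodamine fluorescence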
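Step 1, compound plus 15 nM Sfp-PPTase, 15 min, room temperature. Step 2, add rhodamine-CoA (5 uM) and BHQ-2-YbbR (12.5 uM). Step 3, read 525/598 nm fluorescence at 0 and 30 min.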
JMJD2E inh: blocks human JMJD2E demethylase activity; B2RXH2; JMJD2E catalytic domain, FDH-coupled NADH fluorescence (FDH is formaldehyde dehydrogenase); Potency, µM (series often up to 57.1 µM), hits mostly inhibitors; 230,000 tested, 1.6% active; AID 2147; active = well fitted inhibition curve with a large enough effect, not every such curve was filed as active; inconclusive = small, poorly fitted or top-dose-only effect, or another doubt; inactive = no such curve, though single readings can be large or run the other way; note: nearly all actives have a fitted effect of over 50% in size
Target sequence (B2RXH2 1-337 limits assumed): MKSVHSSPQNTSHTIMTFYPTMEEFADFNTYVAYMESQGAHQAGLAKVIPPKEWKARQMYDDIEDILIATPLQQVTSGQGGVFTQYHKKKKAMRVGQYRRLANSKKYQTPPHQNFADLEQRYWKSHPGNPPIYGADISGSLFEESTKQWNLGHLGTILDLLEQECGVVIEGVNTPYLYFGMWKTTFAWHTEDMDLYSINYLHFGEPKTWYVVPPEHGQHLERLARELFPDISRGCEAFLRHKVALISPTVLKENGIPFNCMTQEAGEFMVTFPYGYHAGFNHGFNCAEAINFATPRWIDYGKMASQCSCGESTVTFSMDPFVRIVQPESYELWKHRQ
NPSR antag: antagonists of human neuropeptide S receptor cAMP signaling; Q6W5P4; CHO-NPSR cells, cAMP TR-FRET, antagonist mode; Potency, µM (titrated, usually from 38.3 µM), hits mostly inhibitors; 220,000 tested, 1% active; note: nearly all actives have a fitted effect of over 50% in size
RGS12 GoLoco inh: RGS12 GoLoco-Gai1 interaction inhibition; AID 880; 230,000 tested, 0.44% active; Gai1:RGS12 GoLoco peptide FP, rhodamine, 10 min; Potency, µM (top dose mostly 61.6 µM), actives largely listed as inhibitors; active = well fitted inhibition curve with a large enough effect, not every such curve was filed as active; inactive = no such curve, though single readings can be large or run the other way; note: nearly all actives have a fitted effect of over 30% in size
Target sequence (P63096 whole entry, looked up): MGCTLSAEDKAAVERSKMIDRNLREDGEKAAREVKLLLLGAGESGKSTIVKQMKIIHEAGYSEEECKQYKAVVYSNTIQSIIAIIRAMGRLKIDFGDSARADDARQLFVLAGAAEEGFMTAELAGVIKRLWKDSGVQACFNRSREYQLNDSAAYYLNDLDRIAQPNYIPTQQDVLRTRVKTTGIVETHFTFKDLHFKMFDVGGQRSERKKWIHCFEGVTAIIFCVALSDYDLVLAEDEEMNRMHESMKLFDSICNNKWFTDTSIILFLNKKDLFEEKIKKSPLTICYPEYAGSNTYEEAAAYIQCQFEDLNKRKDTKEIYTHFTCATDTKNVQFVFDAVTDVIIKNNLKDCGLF
Coupling enz: counter-screen for Giardia aldolase inhibitors: coupling enzyme system. coupling enzyme system counterscreen, AmpLite Red fluorescence. 290,000 tested, 0.67% active. activity change, negative = inhibition, % at 58.2 µM, hits read low. AID 2472; in the data active = activity change below about -30%
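Fluorescence at 525 nm excitation and 598 nm emission measured inhibition of the coupled detection system without aldolase. Compounds (at 57.5 uM final) were preincubated 10 min at room temperature with coupling enzyme reagent before a 20 min substrate/AmpLite Red step.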
A number is an active result; - = inactive; ? = inconclusive; . = no result shown; ! = not active in a repeat; [ ] = another dose, or the depositor's remark. In the library only some 8.5% were active in any assay of this set; here they are far more common. Unless noted, calls come from the whole dose curve; as a rule, active = well fitted curve in the direction sought with a large enough effect; inconclusive = small, poorly fitted or top-dose-only effect, or another doubt; inactive = no such curve, though single readings can be large; an effect the other way counts as inactive or inconclusive.

SMILES	ALDH1A1 block	Sfp PPTase inh	JMJD2E inh	NPSR antag	RGS12 GoLoco inh	Coupling enz
O=C(CN1C(=O)S/C(=C/c2cc(Br)cs2)C1=O)N1CCOCC1	22.4µM	-	-	-	-	-
Oc1ccccc1/C=N/Nc1nn[nH]n1	.	-	?	-	-	-
COc1cc(C2c3c([nH]c(=O)[nH]c3=O)Nc3ccc4ccccc4c32)cc(OC)c1OC (configuration not stated)	?	56µM	?	-	-	-
Cc1ccc[n+](CC(=O)c2ccc(Br)cc2)c1C	.	-	.	.	.	-
CC1CN(c2ccccc2)C(=O)CS1 (configuration not stated)	15µM	-	-	-	-	-
O=C1c2ccccc2C(=O)N1/N=C/c1ccc(O)c(O)c1	-	-	16µM	-	-	-
CCOC(=O)C1(Cc2ccc(Cl)cc2)CCN(C(=O)c2cscn2)CC1	?	-	-	-	-	-
NC(=O)c1sc2nc(-c3ccccc3)c3c(c2c1N)CCCC3	?	39.8µM	?	-	-	-
O=C(c1ccccc1)c1ccc2nc(-c3ccco3)c(-c3ccco3)nc2c1	?	7.1µM	?	-	-	-
COc1cc(OC)cc(C(=O)Nc2ccc(Nc3ccccc3)cc2)c1	.	-	.	.	.	-
Cc1ccc(SCCSc2nc(C)cc(=O)[nH]2)cc1	.	-	.	.	.	-
CCOc1cc(/C=C2\CCC/C(=C\c3cc(Cl)c(O)c(OCC)c3)C2=O)cc(Cl)c1O	2.5µM	-	-	?	-	-
COc1ccc(C/C(C)=N/NC(=S)Nc2ccc(Cl)cc2)cc1	.	?	-	-	-	-
Cc1ccc(S(=O)(=O)N2CCN(C(=O)c3cc(=O)[nH]c4ccccc34)CC2)c(C)c1	?	-	?	-	-	-
CCC(=O)NC(=S)Nc1ccccc1C(=O)OC	-	-	-	-	-	-
O=c1[nH]c2ccc(Cl)cc2c(-c2ccccc2)c1SC(=S)N1CCCCC1	25µM	14µM	-	-	-	-
CCOc1ccc(S(=O)(=O)Nc2ccccc2C(=O)Nc2ccccc2N2CCOCC2)cc1	28µM	-	?	-	-	-
CN(C)S(=O)(=O)c1cccc(N=C2NN=C(c3ccccc3)CS2)c1	?	-	-	-	-	-
c1ccc(C2c3[nH]c4ccccc4c3CCN2Cc2cccn2-c2ccccn2)nc1 (configuration not stated)	.	-	?	-	-	-
CC(C)(C)OC(=O)NCCc1n[nH]c(=S)o1	.	79µM	-	?	-	-
CN1/C(=C\C(=S)NC(=O)c2ccc([N+](=O)[O-])cc2)C(C)(C)c2ccccc21	35µM	?	-	-	-	-
N#Cc1c(N)[nH]c(=S)c(C#N)c1-c1ccccc1	28µM	40µM	?	-	-	-
S=C(Nc1ccccc1)Nn1cnnc1	6.3µM	13µM	-	-	-	-
CCOc1cccc(/C=C/c2ccc3cccc(O)c3n2)c1OC	.	79.4µM	.	.	.	-
N#CCCN(C(=O)CCl)c1cccc(Cl)c1	0.11µM	-	-	-	-	-
SMILES	ALDH1A1 block	Sfp PPTase inh	JMJD2E inh	NPSR antag	RGS12 GoLoco inh	Coupling enz
Cn1c(SCC(=O)NC2CCCC2)nc2c(c1=O)SCC2	.	-	.	.	.	.
O=C(CCl)NCc1c(Cl)cccc1-n1cccc1	28.2µM	-	-	-	-	-
COCCN(CCOC)C(=O)c1ccc(CSc2nc3ccccc3s2)cc1	.	-	.	.	.	.
COc1ccc(CN2CCN(C(=O)c3cccnc3)CC2)cc1Br	?	79.4µM	?	-	-	-
O=C(NCCCO)C(=O)NCc1ccncc1	-	-	-	-	-	-
S=c1[nH]nc(C2CCCCC2)n1/N=C/c1ccccc1	.	-	.	.	.	-
COc1ccc(NC(=O)N2CCN(C(=O)C(Cc3ccc(F)cc3)NC(C)=O)CC2)cc1 (configuration not stated)	-	-	-	-	-	-
COc1ccc2cc(C)c3nnc(SCC(=O)Nc4nc(-c5ccccc5)cs4)n3c2c1	-	79µM	-	-	-	-
O=C(COc1ccccc1)N1CCN(c2ccc([N+](=O)[O-])c(N3CCCCC3)c2)CC1	10µM	-	-	-	-	-
COc1cc(OC)cc(C(=O)Nc2nnc(NC(=S)Nc3ccccc3)s2)c1	22µM	-	-	?	-	-
O=[N+]([O-])c1cccc(C(=NCc2ccccc2)NO)c1	.	-	.	.	.	-
COc1ccc(-c2cc(-c3ccccc3)c(C#N)c(S(C)=O)n2)cc1 (configuration not stated)	?	-	?	?	-	-
COC(=O)c1ccc2nc(NC(=O)C(C)(C)C)sc2c1	-	-	-	-	-	-
O=C(O)C1CCC(Cn2c(SCc3cc(=O)n4cc(Br)ccc4n3)nc3ccsc3c2=O)CC1 (configuration not stated)	-	-	-	7.9µM	-	-
COCCNC(C(=O)Nc1ccc(C)cc1[N+](=O)[O-])c1ccccc1 (configuration not stated)	25µM	-	-	-	-	-
COc1ccc(-c2ccc(C3C4C=CCC(C)C4C(=O)N3Cc3ccccc3)c(F)c2)cc1 (configuration not stated)	.	?	.	.	.	-
CC1CN(CCOCCSc2ccccc2)CC(C)O1 (configuration not stated)	-	-	-	-	-	-
Cc1ccc(CNC(=O)[C@H]2C[C@@H]2[C@H](NP(=O)(c2ccccc2)c2ccccc2)c2ccccc2)o1	-	35µM	-	-	-	-
Cc1cc2c3c(c1)C(C)CC(C)(C)N3C(=O)C2=C(C#N)C#N (configuration not stated)	.	-	-	-	-	-
Brc1cccc(OCCCNC2CCCC2)c1	.	-	.	.	.	-
Cc1nn(-c2ccccc2)c(C)c1/C=N/n1c(-c2ccc(Cl)cc2)n[nH]c1=S	?	-	-	-	-	-
CC(=O)Nc1ccc(N2C(=O)CC(c3ccccc3)CC2=O)cc1	-	-	-	-	-	-
Nc1c(C(=O)N2CCCC2)sc2nc3c(cc12)CCCCCC3	?	56µM	?	-	-	-
COc1cccc(N2CCN(Cc3nnnn3C3CCCCC3)CC2)c1	-	-	-	-	-	-
C=CCC1(C#N)C(SC)=NC2=C(C(=O)CC(C)(C)C2)C1c1ccc(Br)cc1 (configuration not stated)	-	-	-	?	-	-
S=C(NCCc1ccccc1)Nc1c(Cl)cccc1Cl	.	32µM	-	-	-	-
COCc1nnc(NC(=O)CCc2ccccc2)s1	-	-	-	-	-	-
C=C(C)C(=O)/C=C/CCC/C=C/C(=O)OCC	25µM	-	-	.	-	-
COC(=O)c1c(NC(=O)CN2CCC3(O)CCCCC3C2c2ccccc2OC)sc(C)c1C (configuration not stated)	?	-	-	-	-	-
CC(=O)c1cccc(NC(=O)c2cc(-c3ccco3)nc3ccccc23)c1	.	-	.	.	.	-
